# Compound activity: PubChem BioAssay, National Center for Advancing Translational Sciences (NCATS)
# Hits are enriched below; roughly 18% of the tested compounds scored in any of these assays.
# TDP1 cell noCPT = qHTS for Inhibitors of human tyrosyl-DNA phosphodiesterase 1 (TDP1): qHTS in cells in absence of CPT | DT40 Tdp1-/- hTDP1 cells, no CPT, ATP luminescence, 48 h | Potency, µM (series often up to 46.2 µM), for the others: at the top dose activity change, negative = growth inhibition, most hits filed as inhibitors | hit rate 15% among 420,000 | AID 686978, 2013; note: potency is the fitted concentration of half-maximal effect; % is set by controls: 0 for no effect and ±100 for the full control effect; nearly all actives have a fitted effect of over 55% in size
#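 Chicken DT40 Tdp1-/- cells stably complemented with human TDP1 were seeded at 400 cells/well with DMSO in place of 20 nM camptothecin. After compound pinning, cells grew at least 48 hr at 37 °C; viability read by CellTiter-Glo luminescence.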
# HepG2 viability = kills HepG2 cells in TGF-b inhibitor counter-screen | Potency, µM (titrated, usually from 46.1 µM), without a hit: at the top dose activity change, negative = cytotoxicity, usual class: cytotoxic | AID 588856 | hit rate 0.76% among 410,000 | HepG2 CAGA-GFP viability, ATP luminescence, 18 h; note: potency is the fitted concentration of half-maximal effect
#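 HepG2 CAGA-GFP cells (1000/well, DMEM with 1% FBS) received compound, then TGF-beta at 500 pg/mL final, and were incubated 18 hours at 37 degrees C. Viability was read by CellTiter-Glo luminescence. Media-only wells were set as complete cell-killing and DMSO as no toxicity.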
# TDP1 block = TDP1 (human) enzyme inhibition. AID 485290. recombinant TDP1, AlphaScreen DNA substrate cleavage. hit rate 0.28% among 350,000. Q9NUW8. Potency, µM (top dose mostly 130 µM), without a hit: at the highest dose activity change, negative = inhibition, usual class: inhibitors; note: potency is the fitted concentration of half-maximal effect; % is set by controls: 0 for no effect and ±100 for the full control effect; nearly all actives have a fitted effect of over 40% in size
# Target sequence (Q9NUW8 whole entry, looked up): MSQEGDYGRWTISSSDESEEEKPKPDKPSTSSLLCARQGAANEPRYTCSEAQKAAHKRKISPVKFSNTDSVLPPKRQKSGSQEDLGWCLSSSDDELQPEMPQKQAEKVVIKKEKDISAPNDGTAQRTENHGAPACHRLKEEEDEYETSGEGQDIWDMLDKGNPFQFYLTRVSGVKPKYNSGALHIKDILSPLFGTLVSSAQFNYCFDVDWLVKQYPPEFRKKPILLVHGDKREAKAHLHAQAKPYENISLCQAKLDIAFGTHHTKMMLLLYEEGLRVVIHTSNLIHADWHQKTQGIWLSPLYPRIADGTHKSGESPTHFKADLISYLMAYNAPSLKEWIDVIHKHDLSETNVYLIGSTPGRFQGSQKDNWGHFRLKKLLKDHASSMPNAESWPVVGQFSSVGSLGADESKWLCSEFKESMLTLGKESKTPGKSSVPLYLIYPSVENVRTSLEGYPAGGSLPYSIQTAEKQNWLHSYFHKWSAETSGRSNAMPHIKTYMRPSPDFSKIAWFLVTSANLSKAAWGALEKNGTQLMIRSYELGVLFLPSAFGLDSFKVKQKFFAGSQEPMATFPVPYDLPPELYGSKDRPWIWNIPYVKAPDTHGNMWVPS
#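 Tdp1 1 nM final; 15 min RT w/ cpd; substrate 15 nM, 5 min; beads 10 ug/ml, 10 min; AlphaScreen read. Neg ctrl: no enzyme.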
# DT40 TDP1 CPT = DT40-hTDP1 cell growth loss with CPT | chicken DT40 Tdp1-/-;hTDP1 cells + 20 nM CPT, ATP luminescence, 48 h | Potency, µM (titrated, usually from 46.2 µM), inactives show at the highest dose activity change, negative = growth inhibition, hits mostly inhibitors | hit rate 12% among 420,000; note: potency is the fitted concentration of half-maximal effect; % is set by controls: 0 for no effect and ±100 for the full control effect; nearly all actives have a fitted effect of over 55% in size
#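 Chicken DT40 Tdp1-/- cells complemented with human TDP1, 400 cells/well, exposed to compounds plus 20 nM camptothecin for at least 48 h at 37 C; viability read as ATP content by CellTiter-Glo luminescence.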
# TGFb inhibitor = blocks TGF-b signaling | HepG2 CAGA-GFP TGF-b/SMAD3 reporter, GFP fluorescence, 18 h; TGF-beta stimulated, 500 pg/mL final | Potency, µM (highest dose often 46.1 µM), inactives show at the highest dose activity, negative = inhibition, actives largely listed as inhibitors | hit rate 1.2% among 410,000; note: potency is the fitted concentration of half-maximal effect; % is set by controls: 0 for no effect and ±100 for the full control effect; nearly all actives have a fitted effect of over 65% in size
#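 HEPG2 CAGA-GFP, 1000 cells/well; 2 h settle, 37 C; cpd via pin tool; TGF-b 500 pg/mL final; 18 h, 37 C; GFP imaging ex488/em500-530; %Activity normalised to -TGF-b and +DMSO controls; CRC fit, curve class.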
# IL1B secr inh = inhibitors of inflammasome signaling (IL-1 beta secretion); THP-1 LPS/ATP IL-1B secretion, AlphaLISA, 16 h; stronger effect = lower value; hit rate 4.7% among 360,000; activity change, % at 57.5 µM; in the data active = activity change below about -50%; inconclusive = mostly about -30% to -49%; note: % is set by controls: 0 for no effect and ±100 for the full control effect
#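 THP-1 cells pretreated 1 hr with compounds (up to 57.5 uM final), then stimulated with LPS (250 ng/mL final) plus ATP (1.25 mM final); secreted IL-1B measured by AlphaLISA after 16 hr, decreased signal indicating inhibition.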
# An asterisk follows results filed as active; ? = inconclusive; . = not tested or not shown; [ ] = remark or other dose. Unless noted, calls come from the whole dose curve; as a rule, active = well fitted curve in the direction sought with a large enough effect; inconclusive = small, poorly fitted or top-dose-only effect, or another doubt; inactive = no such curve, though single readings can be large; an effect the other way counts as inactive or inconclusive.
SMILES,TDP1 cell noCPT,HepG2 viability,TDP1 block,DT40 TDP1 CPT,TGFb inhibitor,IL1B secr inh
Cc1ccc(N/C(N)=N/c2nc(C)cc(N3CCCCC3)n2)c(C)c1,2.6µM*,-22%,-1%,2.3µM*,?,-103*
Cc1ccc(Cl)c2c1NC(=O)C2(O)CC(=O)c1ccc(Br)cc1 (configuration not stated),-19%,-10%,8%,-9%,-20%,39
COc1ccc(OC)c(NC(=O)c2ccc3nc(C(C)C)oc3c2)c1,-1%,9%,3%,12%,24%,.
NS(=O)(=O)c1ccc(NC(=O)COC(=O)C2(c3ccccc3F)CCCC2)cc1,?,-29%,3%,?,-3%,-62*
O=C(CSc1nnc2c(Cl)cc(C(F)(F)F)cn12)N(Cc1ccccc1)Cc1ccccc1,21µM*,11µM*,-1%,-74%,3%,-29
C=CCCC(=O)N1CCCC(C(=O)c2cccc(OC)c2)C1 (configuration not stated),?,-18%,.,-19%,-1%,-10
COc1ccccc1C(=O)NCCC(=O)N1CCN(S(=O)(=O)c2ccc(Cl)cc2)CC1,-5%,-2%,0%,3%,-1%,-27
COc1cccc(-n2nnnc2SCC(=O)Nc2ccc3c(c2)OCCO3)c1,-29%,-27%,-2%,-24%,5%,21
CCC(=O)N1CCc2cc(Br)cc(S(=O)(=O)CCC(=O)NCCc3ccccc3Cl)c21,?,-2%,-12%,?,-16%,.
Cc1ccc(S(=O)(=O)N(C)C)cc1NC(=O)C(C)NC(C)c1cccs1 (configuration not stated),-24%,-5%,5%,?,0%,51
CCOc1ccc(C(=O)COC(=O)c2cccc(-n3cnnn3)c2)cc1,-15%,0%,3%,?,12%,3
Cc1ccc(CNC(=O)C(=O)Nc2c3c(nn2-c2ccc(F)cc2)CSC3)cc1,5.2µM*,-7%,10%,?,0%,.
O=C(CCN1C(=O)c2ccccc2S1(=O)=O)Nc1ccccc1O,-3%,6%,-4%,4%,-12%,13
CC1(c2ccccc2)NC(=O)N(CC(=O)Nc2ccc3c(c2)OCO3)C1=O (configuration not stated),-9%,1%,2%,-13%,0%,0
COC(=O)c1c(NC(=O)CCl)sc(C(=O)N2CCOCC2)c1C,5.2µM*,-5%,6%[0.0935 µM],?,0%,-98*
COc1ccc(/C=N/OC(=O)Nc2ccccc2OC)cc1,1.6µM*,12%,-5%,1.5µM*,?,0
NNc1nnc2c3cc(F)ccc3n(Cc3ccccc3)c2n1,18µM*,-54%,8%,?,-8%,-10
CCc1ccccc1N1CC(c2nc3ccccc3n2CC(C)C)CC1=O (configuration not stated),21µM*,-18%,0%,15µM*,?,.
CC(C)N1CCc2c(sc(NC(=O)c3ccc(S(=O)(=O)N4CCc5ccccc54)cc3)c2C(N)=O)C1,?,13µM*,.,23µM*,?,19
COc1cc(Cl)c(NC(=O)CN(C)S(=O)(=O)c2ccc3[nH]c4c(c3c2)CCCC4)c(OC)c1,18µM*,-42%,2%,23µM*,?,.
CC(C)CC(=O)NC(=S)Nc1ccc(S(=O)(=O)NC(C)(C)C)cc1,23µM*,1%,3%,?,-11%,-6
Cc1ccc(C)c(N2CCN(C3CCCCC3NS(=O)(=O)c3ccccc3)CC2)c1 (configuration not stated),4.6µM*,-16%,-2%,7.3µM*,-6%,150
COc1ccc2c(ccc[n+]2[O-])c1,7%,1%,.,-3%,-2%,2
O=S1(=O)N=C(N/N=C/c2cccs2)c2ccccc21,?,-26%,.,-6%,?,-99*
O=C(COc1ccc([N+](=O)[O-])cc1)Nc1cc(S(=O)(=O)N2CCCCC2)ccc1N1CCCCC1,?,0%,.,-25%,0%,-3
SMILES,TDP1 cell noCPT,HepG2 viability,TDP1 block,DT40 TDP1 CPT,TGFb inhibitor,IL1B secr inh
COc1ccccc1-c1ccnc(-n2ncc(C(=O)NCC3(N4CCOCC4)CCCC3)c2C)n1,-19%,.,.,8%[9.04 µM],.,.
COc1cccc(N2[C@@H](CC(C)=O)c3ccc(/C=C/C(C)=O)cc3S2(=O)=O)c1,5.2µM*,-37%,.,5.2µM*,16µM*,-100*
COc1ccc(-c2cc(C(=O)Oc3ccc(C)cc3)c3cc(C)ccc3n2)cc1,-2%,-41%,-4%[12.3 µM],-23%,-16%,.
COc1cc(OC)cc(C(=O)NC2CCSc3ccccc32)c1 (configuration not stated),23µM*,-14%,4%,?,-2%,-5
CCNC(=O)c1c(NC(=O)c2cc(=O)c3ccc(C)c(C)c3o2)sc2c1CCCC2,-14%,-1%,4%,11%,0%,.
CCOc1ccc(OCC(O)CNC2CCN(Cc3ccccc3)CC2)cc1 (configuration not stated),9.2µM*,-48%,3%,5.8µM*,?,?
O=C1C(c2ccncc2)=C(O)c2ccccc21,18µM*,-52%,-3%,?,?,-11
Cc1cc(C)c(OCC(=O)Nc2cccc(NC(=O)c3ccco3)c2)c(Br)c1,13µM*,-7%,8%,23µM*,?,-55*
COc1ccc2cc(C#N)c(N3CCN(C(=O)c4ccccc4C)CC3)nc2c1,?,3%,8%,?,-29%,.
CCOc1ccc(NS(=O)(=O)c2ccc(NC(=S)NC(=O)CC(C)C)cc2)cc1,?,-100%,-1%,?,0%,0
CC(C)Nc1nc(SC(C)C(=O)Nc2ccccc2)nc(N(C)C)n1 (configuration not stated),-27%,-20%,5%,7%,6%,-87*
CCOc1ccccc1NC(=O)C1CCN(c2nc(-c3ccc(OC)cc3)no2)CC1,-24%,4%,.,?,10%,6
Cc1ccc(Cl)c(NC(=O)COC(=O)c2ccccc2C(=O)c2ccc(Cl)c([N+](=O)[O-])c2)c1Cl,10µM*,-44%,2%,-103%,?,-105*
NC(CCc1ccccc1)c1csc(Nc2ccc(C(=O)NCCO)cc2)n1 (configuration not stated),23µM*,-1%,.,?,-5%,-15
